Most compounds without a hit are left out; they make up all but 21% or so of the library.
Pf growth 48h: P. falciparum growth inhibition at 48 hours (one generation); actives 5.9% (n = 310,000); Potency, µM (highest dose often 28.7 µM), for inactives: top-dose activity change, negative = inhibition, actives largely listed as inhibitors; P. falciparum luciferase growth in erythrocytes, 48 h; note: potency is the fitted concentration of half-maximal effect; % is set by controls: 0 for no effect and ±100 for the full control effect
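Read-out is firefly luciferase luminescence from an integrated reporter in P. falciparum, so falling signal marks reduced parasite growth. Infected erythrocytes were at 2% hematocrit and 0.1% parasitemia (final) in Albumax-supplemented RPMI 1640.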
Cycloheximide cs: counter-screen for Shiga toxin inhibitors: cycloheximide protein synthesis inhibition | actives 12% (n = 300,000) | cell reporter, cycloheximide protein synthesis inhibition counterscreen | max response, % | AID 2314; in the data active = max response mostly above about 13%, no sharp cut-off; inactive = mostly below about 14%; note: read at 38.3 µM for the half of the compounds with a filed dose; 0% is about no effect
Shiga inhibitor: blocks Shiga toxin action in Vero cells; Vero cells, Shiga toxin protein synthesis inhibition reporter; inhibition, % at 38.7 µM; actives 9.2% (n = 290,000); in the data active = inhibition mostly above about 28%, no sharp cut-off; inactive = mostly below about 43%; note: 0% is about no effect
Pf growth 96h: inhibits malaria parasite growth, 96 h; AID 504834; Potency, µM (titrated, usually from 28.7 µM), for inactives: at the highest dose activity change, negative = inhibition, actives largely listed as inhibitors; P. falciparum luciferase reporter growth, 96 h; actives 6.9% (n = 320,000); note: potency is the fitted concentration of half-maximal effect; % is set by controls: 0 for no effect and ±100 for the full control effect
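Two parasite generations (96 h, 37 C, 5% CO2) of compound exposure in infected erythrocytes (0.05% parasitemia, 2% hematocrit). Luciferase-reporter P. falciparum; decreased luminescence indicates inhibited growth, aimed at apicoplast-acting delayed death.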
NS1 inh: blocks influenza NS1 protein function; Potency, µM (doses to about 46.1 µM), for the others: at the top dose activity, positive = more growth; AID 2326; actives 0.4% (n = 270,000); calls by dose curve; note: potency is the fitted concentration of half-maximal effect; actives are rising curves; nearly all actives have a fitted effect of over 50% in size
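A cell-based growth assay was used: compounds that relieve NS1-induced slow growth of budding yeast raise OD600. Assay medium was yeast nitrogen base with ammonium sulphate and -URA supplement, pH 6.0, with 2% galactose.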
Sm TGR block: S. mansoni TGR enzyme inhibition | AID 485364 | Q962Y6 | Potency, µM (titrated, usually from 114 µM), inactives show at the highest dose activity change, negative = inhibition, most hits filed as inhibitors | purified TGR, DTNB reduction, TNB absorbance 405 nm | actives 3% (n = 360,000); note: potency is the fitted concentration of half-maximal effect; % is set by controls: 0 for no effect and ±100 for the full control effect; nearly all actives have a fitted effect of over 60% in size
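Kinetic colorimetric format: TGR-catalysed, NADPH-driven DTNB reduction monitored via TNB absorbance. Enzyme dispensed at 20 nM; compound exposure 15 min at room temperature before reaction start.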
The depositor's hits bear a star; ? = inconclusive; · = not tested or not shown; [ ] = dose if it differs, or a comment. Unless noted, calls come from the whole dose curve; as a rule, active = well fitted curve in the direction sought with a large enough effect; inconclusive = small, poorly fitted or top-dose-only effect, or another doubt; inactive = no such curve, though single readings can be large; an effect the other way counts as inactive or inconclusive.

SMILES	Pf growth 48h	Cycloheximide cs	Shiga inhibitor	Pf growth 96h	NS1 inh	Sm TGR block
COC(=O)[C@@]1(Cc2ccc(F)cc2)[C@H]2c3cc(C(=O)N(C)C)n(CCc4ccc(OC)c(Br)c4)c3C[C@H]2CN1C(=O)c1ccccc1	?	-1	-13	5.9µM*	-5%	1%
COc1cc(/C=C2/C(=O)NN(c3ccccc3)C2=O)cc(Br)c1O	12%	-3	4	8%	-3%	3%
O=[N+]([O-])c1ccc(N2CCCCC2)nc1N1CCCCC1	2.1µM*	6	16	3.3µM*	-10%	5%
C=CCn1c(SCN2C(=O)c3ccccc3C2=O)nc2ccc(Cl)cc2c1=O	10%	-4	-9	3%	2%	-8%
O=C(NCCO)C(=O)Nc1cc2c3c(c1)CC(=O)N3CCC2	60%	7	9	55%	-5%	4%
O=C(Nc1ccc(S(=O)(=O)N2CCC(c3nc4ccccc4s3)CC2)cc1)c1ccccc1	·	·	·	·	·	7%
S=C(NCc1ccco1)N1CCN(c2ccc(Cl)cc2)CC1	-10%	7	18	?	2%	·
O=C(Cn1cc2c(n1)CCCC2)Nc1cc(-c2cccc(Cl)c2)no1	?	28*	44*	23%	-88%	-4%
FC(F)(F)c1cnc(N/N=C/c2ccncc2)c(Cl)c1	-24%	8	7	-16%	-7%	10%
CC(=C/c1ccc(C(C)C)cc1)/C=N/NC(=O)c1ccncc1	13µM*	36*	84*	?	1%	-1%
CN1C2C=C3C(C#N)=C(N)C(C#N)(C#N)[C@@H](c4cccc(F)c4)[C@@H]3C1CC2 (stereo partly drawn)	?	-3	43	0.66µM*	11%	-14%
CSc1cccc(NC(=O)CSc2nc3ccccc3o2)c1	-5%	40*	63*	40%	-59%	-15%
Cc1cc(NC(=O)CSc2nc3c(c(=O)n2-c2ccc(Br)cc2)SCC3)no1	7.4µM*	4	9	-23%	-2%	-4%
CCOc1cc(-c2noc(N)c2C(=O)OC)cc(OCC)c1OCC	-14%	-5	-20	12µM*	-4%	-1%
CCS(=O)(=O)N1CCC(C(=O)NCCc2ccccc2)CC1	27%	-4	-13	1.5µM*	-6%	1%
Cc1ccn2cc(C(=O)Nc3ccc4c(c3)OCCO4)nc2c1	173%	40*	60*	-41%	-65%	2%
Cc1ccc(NC(=O)C(C)NC(=O)OCc2ccccc2)cc1C (stereo not drawn)	1%	2	-7	-8%	-5%	12%
Cc1nc(-c2ccc(Cl)cc2)sc1C1(C)CC(c2cccc([N+](=O)[O-])c2)=NO1 (stereo not drawn)	1%	18*	17	57%	-7%	-22%
CC(=O)CCc1oc2ccccc2c1-c1ccccc1	0%	-5	4	-1%	-7%	-26%
N#Cc1nc(Cc2ccccc2)oc1NCCN1CCOCC1	11%	26	32	22%	5%	-5%
CC(C)=CC(=O)OCC(=O)Nc1cc(C)cc(C)c1	32%[5.75 µM]	11	8	-17%	-3%	0%
Cc1nnc(SCC(=O)Nc2ccccc2NC(=O)CSc2nnc(C)s2)s1	12%	-5	-8	-18%	-2%	5%
COc1ccc(/C=N/Nc2nc3ccccc3[nH]2)cc1OC	0.47µM*	32*	73*	?	18%	0%
COc1ccc(-c2nc(CS(=O)CC(=O)N3CCOCC3)c(C)o2)cc1OC (stereo not drawn)	7%	-5	-7	?	-2%	40µM*
O=C(NC1CCCC1)C(c1cccnc1)N(C(=O)c1ccco1)c1ccc(F)cc1 (stereo not drawn)	?	-4	-3	3%	7%	4%
CC(Cl)C(=O)Nc1cc(C(C)(C)C)nn1-c1ccccc1 (stereo not drawn)	0%	-4	-4	-1%	4%	-4%
COC(=O)c1cc(NC(=O)c2cccc(C(F)(F)F)c2)c(=O)oc1C	0%	-3	-4	35%	-3%	?
Fc1ccc(-n2cc(CNCCc3ccccn3)c(-c3ccccc3Cl)n2)cc1	8.3µM*	-2	-4	23%	7%	-20%
Cc1ccc(Sc2ccc(N)cn2)cc1	31%	8	4	20%	8%	3%
COC(=O)c1cc2oc(C)cc2n1CC(=O)Nc1ccc(OC)c(OC)c1	·	·	·	·	·	-14%
